Data taken from PubChem BioAssay AID1159580 (chemical genetic matrix, 2015).
Where “and” joins values, the source holds several entries; their conditions need not be identical. Equal values may be shown once. Hit rate of the full screen: of about 5,500 compounds, about 2,000 (36%) were called active. Another 18% or so got no clear call; they are omitted. Rule as the data show it: active = normalized growth mostly below about 0.91 (no sharp cut-off); inconclusive = no clear call, values can overlap the other calls; inactive = mostly above about 0.92. Some of the results follow.

Assay: chemical genetic growth profiling, strain panel (AID 1159580);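 also: tested at 20 µM; growth read once vehicle control cultures reached saturation at 30 °C; 1 = growth at the plate median or of vehicle wells; lower values mean less growth of the strain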
Conditions: S. cerevisiae deletion strains, growth OD

Measured: normalized growth

COc1ccc2c(=O)c(-c3cc4c(cc3OC)OCO4)coc2c1
inactive: locus YAL021C, strain ccr4, hits give low values 1 | locus YAL026C, strain drs2, hits give low values 1.01 | locus YAL030W, strain snc1, hits give low values 1 | locus YBL061C, strain skt5, hits give low values 1.01 | locus YBR009C, strain hhf1, hits give low values 1 | locus YBR021W, strain FUR4, hits give low values 0.907 | locus YBR023C, strain chs3, hits give low values 1.01 | locus YBR171W, strain sec66, hits give low values 1.01 | locus YBR229C, strain ROT2, hits give low values 1 | locus YBR231C, strain swc5, hits give low values 1.01 | locus YBR279W, strain paf1, hits give low values 1.02 | locus YCL011C, strain gbp2, hits give low values 1.01 | locus YCL016C, strain dcc1, hits give low values 1.01 | locus YCL029C, strain bik1, hits give low values 1 | locus YCL061C, strain MRC1, hits give low values 1.01 | locus YCL069W, strain vba3, hits give low values 1 | locus YCR088W, strain abp1, hits give low values 1.01 | locus YDL005C, strain med2, hits give low values 1.01 | locus YDL035C, strain GPR1, hits give low values 1 | locus YDL040C, strain nat1, hits give low values 1.01 | locus YDL074C, strain BRE1, hits give low values 1.04 | locus YDL101C, strain DUN1, hits give low values 1.05 | locus YDL185W, strain tfp1, hits give low values 1.02 | locus YDL192W, strain arf1, hits give low values 1.01 | locus YDR001C, strain nth1, hits give low values 1.01 | locus YDR069C, strain doa4, hits give low values 1.02 | locus YDR101C, strain arx1, hits give low values 0.997 | locus YDR137W, strain rgp1, hits give low values 0.971 | locus YDR159W, strain sac3, hits give low values 1.03 | locus YDR162C, strain NBP2, hits give low values 1.03 | locus YDR195W, strain ref2 1.03 | locus YDR297W, strain sur2, hits give low values 1.01 | locus YDR318W, strain mcm21, hits give low values 1 | locus YDR334W, strain swr1, hits give low values 1.03 | locus YDR335W, strain msn5, hits give low values 1.01 | locus YDR388W, hits give low values 0.997 | locus YDR392W, strain spt3, hits give low values 1.02 | locus YDR502C, strain sam2, hits give low values 1.02 | locus YEL003W, strain gim4, hits give low values 1.01 | locus YEL037C, strain rad23, hits give low values 1.01 | locus YEL061C, strain CIN8 (second series), hits give low values 1.01 | locus YER015W, strain faa2, hits give low values 1.01 | locus YER016W, strain bim1, hits give low values 1.01 | locus YER110C, hits give low values 1.01 | locus YER111C, strain swi4, hits give low values 1.01 | locus YER155C, strain BEM2 (second series), hits give low values 1 | locus YER155C, strain BEM2, hits give low values 1 | locus YER167W, strain BCK2, hits give low values 1.02 | locus YFR010W, strain ubp6, hits give low values 1.02 | locus YGL078C, strain dbp3, hits give low values 1 | locus YGL086W, strain mad1, hits give low values 0.993 | locus YGL167C, strain pmr1, hits give low values 1.01 | locus YGL173C, strain kem1, hits give low values 1 | locus YGL227W, strain vid30, hits give low values 1.01 | locus YGL240W, strain doc1, hits give low values 1 | locus YGL248W, strain PDE1, hits give low values 1.02 | locus YGL253W, strain hxk2, hits give low values 1.01 | locus YGR135W, strain pre9, hits give low values 1 | locus YGR252W, strain gcn5, hits give low values 0.907 | locus YHR013C, strain ard1, hits give low values 1.03 | locus YHR027C, strain rpn1, hits give low values 1.02 | locus YHR030C, strain SLT2, hits give low values 0.98 | locus YHR079C, strain IRE1 (second series), hits give low values 1.03 | locus YHR079C, strain IRE1, hits give low values 0.982 | locus YHR094C, strain hxt1, hits give low values 1.02 | locus YHR129C, strain ARP1, hits give low values 1.03 | locus YHR142W, strain chs7, hits give low values 0.987 | locus YHR200W, strain rpn10, hits give low values 1.03 | locus YIL066C, strain RNR3, hits give low values 1.02 | locus YIL073C, strain SPO22, hits give low values 1.07 | locus YIL125W, strain kgd1, hits give low values 1 | locus YIR030C, strain dcg1, hits give low values 1.02 | locus YJL092W, strain hpr5, hits give low values 1.02 | locus YJL095W, strain BCK1 (second series), hits give low values 1.01 | locus YJL095W, strain BCK1, hits give low values 1.01 and 0.987 | locus YJL115W, strain asf1, hits give low values 1.02 | locus YJL129C, strain trk1, hits give low values 0.996 | locus YJL134W, strain LCB3, hits give low values 1.02 | locus YJL154C, strain vps35, hits give low values 1 | locus YJL164C, strain tpk1, hits give low values 1.02 | locus YJL166W, strain qcr8, hits give low values 1 | locus YJL168C, strain set2, hits give low values 1.02 | locus YJL187C, strain SWE1 (second series), hits give low values 1.03 | locus YJL187C, strain SWE1, hits give low values 1 | locus YJR066W, strain TOR1, hits give low values 0.927 | locus YKL009W, strain mrt4, hits give low values 0.952 | locus YKL068W, hits give low values 1.03 | locus YKL085W, strain MDH1 (second series), hits give low values 1.02 | locus YKL085W, strain MDH1, hits give low values 1.02 | locus YKL160W, strain elf1, hits give low values 1.01 | locus YKL190W, strain CNB1, hits give low values 1.04 | locus YKR001C, strain vps1, hits give low values 1.01 | locus YKR026C, strain gcn3, hits give low values 1.01 | locus YKR091W, strain srl3, hits give low values 1.01 | locus YLL001W, strain dnm1, hits give low values 1.01 | locus YLL026W, hits give low values 1.01 | locus YLL041C, strain sdh2, hits give low values 1.01 | locus YLR027C, strain aat2, hits give low values 1 | locus YLR039C, strain RIC1, hits give low values 1.13 | locus YLR058C, strain SHM2, hits give low values 1.02 | locus YLR102C, strain apc9, hits give low values 1.01 | locus YLR113W, strain HOG1, hits give low values 1.01 | locus YLR221C, strain rsa3, hits give low values 1 | locus YLR258W, strain gsy2, hits give low values 1 | locus YLR262C, strain YPT6 (second series), hits give low values 1.01 | locus YLR262C, strain YPT6, hits give low values 1.06 | locus YLR268W, strain sec22, hits give low values 0.972 | locus YLR320W, strain mms22, hits give low values 1.02 | locus YLR330W, strain CHS5, hits give low values 1.02 | locus YLR342W, strain FKS1 (second series), hits give low values 0.997 | locus YLR342W, strain FKS1, hits give low values 1.01 | locus YLR357W, strain rsc2, hits give low values 1.1 | locus YLR370C, strain arc18, hits give low values 1.01 | locus YLR371W, strain rom2, hits give low values 1.04 | locus YLR384C, strain iki3, hits give low values 0.998 | locus YLR418C, strain cdc73, hits give low values 1.05 | locus YML016C, strain PPZ1, hits give low values 1.02 | locus YML032C, strain rad52, hits give low values 0.98 | locus YML120C, strain ndi1, hits give low values 1.02 | locus YML124C, strain tub3, hits give low values 1.03 | locus YMR058W, strain fet3, hits give low values 1.02 | locus YMR078C, strain ctf18, hits give low values 1.02 | locus YMR125W, strain sto1, hits give low values 1.04 | locus YMR129W, hits give low values 1.01 | locus YMR205C, strain PFK2, hits give low values 1.01 | locus YMR223W, strain ubp8, hits give low values 1.01 | locus YMR231W, strain pep5, hits give low values 1.01 | locus YMR307W, strain GAS1, hits give low values 0.979 | locus YNL067W, strain RPL9B, hits give low values 1.03 | locus YNL071W, strain lat1, hits give low values 1 | locus YNL153C, strain GIM3, hits give low values 1.04 | locus YNL183C, strain NPR1, hits give low values 0.944 | locus YNL209W, strain ssb2, hits give low values 1.01 | locus YNL233W, strain BNI4, hits give low values 1.03 | locus YNL248C, strain rpa49, hits give low values 1.02 | locus YNL250W, strain rad50, hits give low values 1.06 | locus YNL271C, strain bni1, hits give low values 1.02 | locus YNL298W, strain CLA4, hits give low values 0.969 | locus YNL307C, strain MCK1, hits give low values 0.97 | locus YNL322C, strain KRE1 (second series), hits give low values 1.01 | locus YNL322C, strain KRE1, hits give low values 1.02 | locus YNR049C, strain mso1, hits give low values 1.01 | locus YNR052C, strain pop2, hits give low values 1.02 | locus YOL012C, strain htz1 1.12 | locus YOL147C, strain pex11, hits give low values 1 | locus YOR001W, strain rrp6, hits give low values 1 | locus YOR061W, strain CKA2, hits give low values 1.02 | locus YOR069W, strain VPS5, hits give low values 1.02 | locus YOR070C, strain gyp1, hits give low values 1 | locus YOR080W, strain dia2, hits give low values 1.01 | locus YOR083W, strain WHI5, hits give low values 0.999 | locus YOR106W, strain vam3, hits give low values 1 | locus YOR136W, strain idh2, hits give low values 1.01 | locus YOR144C, strain elg1, hits give low values 1.04 | locus YOR184W, strain ser1, hits give low values 0.957 | locus YOR231W, strain MKK1, hits give low values 0.993 | locus YOR265W, strain rbl2, hits give low values 1.01 | locus YOR270C, strain vph1, hits give low values 1.04 | locus YOR290C, strain snf2, hits give low values 1.02 | locus YOR316C, strain cot1, hits give low values 1.02 | locus YPL051W, strain arl3, hits give low values 1 | locus YPL078C, strain atp4, hits give low values 1.01 | locus YPL106C, strain sse1, hits give low values 0.996 | locus YPL240C, strain hsp82, hits give low values 0.995 | locus YPL241C, strain CIN2, hits give low values 1.04 | locus YPL256C, strain CLN2, hits give low values 0.963 | locus YPR119W, strain clb2, hits give low values 1.02 | locus YPR141C, strain kar3, hits give low values 1.03 | locus YPR163C, strain tif3, hits give low values 0.992 | locus YPR167C, strain met16, hits give low values 1.02 | strain wtn01, hits give low values 1.01
